Measurements reported in PubChem BioAssay AID1918969 (ICCB-Longwood Screening Facility, Harvard Medical School, 2023).
The whole screen tested about 190,000 compounds, of which about 280 (0.15%) were called active. Only a selection was taken, and actives are over-represented in it overall. A number with no mark means an inactive call. Rule as the data show it: active = inhibition above about 27% (passing the limit was not always enough); inactive = the rest.

tested on: HCMV UL50-UL53 nuclear egress complex (human cytomegalovirus); assay: HCMV nuclear egress complex disruptors – biochemical, HTRF (AID 1918969); conditions: HTRF UL50-UL53 interaction, normalized percent inhibition; hits give high values; concentration not given here

With `CCCC1O[C@@H]2CC3C4CCC5=CC(=O)C=CC5(C)C4[C@@H](O)CC3(C)[C@]2(C(=O)CO)O1` (stereo partly specified) as the compound, how does the inhibition read?
The inhibition was -70.7%.

For `Cc1c(C(F)(F)F)nc(-c2ccc(CN(C)C)cc2)[nH]c1=O`, which inhibition is on record?
Its inhibition is -18.3%.

With `N#Cc1cccc(NC(=O)CSc2ncccn2)c1` as the compound, how does the inhibition read?
The inhibition was 14.4%.

How did the inhibition turn out when `CCOC(=O)c1c(NC(=O)CSc2nccn2C)sc2c1CCC(C)C2` (stereo unspecified) was run?
The inhibition was -12.2%.

`Cn1nccc1-c1nc(-c2cccc(NC(=O)Nc3ccccc3)c2)no1` was tested. Which inhibition did it give?
The inhibition was -30%.

For `Cn1c(=O)n(C)c2cc(N3CCOCC3)c(NS(=O)(=O)c3ccc4c(c3)CCCC4)cc21`, which inhibition is on record?
Its inhibition is -20%.

For `CCOC(=O)c1c(NC(=O)Cc2ccccc2)sc(C(=O)Nc2cccc(C(F)(F)F)c2)c1C`, which inhibition is on record?
The inhibition was 8.1%.

For `C=C(C)C1Cc2c(C)nn(S(=O)(=O)c3ccc(C)cc3)c2C1` (stereo unspecified), which inhibition is on record?
The inhibition was -7.3%.

`CC1=C(C(=O)OC2CCCC2)C(c2coc3ccc(C)cc3c2=O)C2=C(CC(c3ccco3)CC2=O)N1` (stereo unspecified) was tested. Which inhibition did it give?
Its inhibition is -3.1%.

With `CC1CCN(C(=O)c2cn(C)cc3c(=O)n(-c4ccccc4)nc2-3)CC1` as the compound, how does the inhibition read?
Its inhibition is -66.2%.

`O=C(Nc1ccc2sccc2c1)C1CC1` was tested. Which inhibition did it give?
The inhibition was -0.1%.

For `CCOC(=O)c1c(N)sc2c1CCC(Br)C2=O` (stereo unspecified), which inhibition is on record?
The inhibition was -67.7%.

For `CCCn1c2ccccc2n2cc(-c3ccc(F)cc3)nc12`, which inhibition is on record?
Its inhibition is -23.6%.

Which inhibition does the source give for `O=C(NN1C(=O)/C(=C/c2ccc(-c3ccc([N+](=O)[O-])cc3)o2)SC1=S)c1ccccc1[N+](=O)[O-]` here?
Its inhibition is -1.8%.

How did the inhibition turn out when `CCc1ccccc1N1CC(c2nc3ccccc3n2CCCCOc2ccccc2)CC1=O` (stereo unspecified) was run?
Its inhibition is 74.6% (active).

`Cc1c(OCC(N)=O)ccc2c3c(c(=O)oc12)CCCC3` was tested. Which inhibition did it give?
The inhibition was 7.5%.

How did the inhibition turn out when `NC(=O)c1ccc(-c2ccccc2)cc1C(N)=O` was run?
Its inhibition is -28.2%.

For `CNC(=O)c1ccc(N2CCOc3ccc(Cl)cc32)s1`, which inhibition is on record?
Its inhibition is 14.6%.

For `Cc1cc(C)cc(-n2c(CCC(=O)O)ccc2-c2cccs2)c1`, which inhibition is on record?
Its inhibition is -19.7%.

Which inhibition does the source give for `CC12CCOC1N(c1ccccc1)c1ccccc12` (stereo unspecified) here?
Its inhibition is -18.7%.

With `COc1cc(=O)[nH]c(SC(C)C(=O)Nc2ccccc2)n1` (stereo unspecified) as the compound, how does the inhibition read?
Its inhibition is -5.6%.

With `COc1ccc(N(Cc2nc3ccccc3s2)S(=O)(=O)c2cccs2)cc1` as the compound, how does the inhibition read?
The inhibition was -24.9%.

With `CCOc1ccc(CN(C)C(=O)C2=NNC(=O)CC2)cc1` as the compound, how does the inhibition read?
The inhibition was -31.5%.

Which inhibition does the source give for `COCC(=O)Nc1nc2nc(-c3ccccc3)cc(=O)n2[nH]1` here?
Its inhibition is -6.9%.

`Cc1nn(C)cc1CN(C)C(=O)c1cnn2c(C(F)(F)F)cc(-c3ccc(Br)cc3)nc12` was tested. Which inhibition did it give?
Its inhibition is -24.9%.

With `O=C(NCCO)c1ccc(C(=O)NCCO)cc1` as the compound, how does the inhibition read?
The inhibition was -13.4%.

For `O=C(NC1CCCC1)c1ccc(N2CCOc3ccccc32)s1`, which inhibition is on record?
The inhibition was 42.2% (active).

How did the inhibition turn out when `O=C(CC1=NS(=O)(=O)c2ccccc2N1)N1CCN(C(c2ccccc2)c2ccccc2)CC1` was run?
The inhibition was -9.6%.

For `CC(C)(C)c1ccc(CN2C(=O)N(Cc3ccccc3)S(=O)(=O)c3ccccc32)cc1`, which inhibition is on record?
The inhibition was -19.5%.

`Cc1ccc(C)c2c1NC(c1ccc(Br)cc1)C1CC=CC21` (stereo unspecified) was tested. Which inhibition did it give?
The inhibition was -3.3%.

How did the inhibition turn out when `COc1cccc(NC(=O)c2c(-c3cccnc3)noc2C)c1` was run?
The inhibition was -15.4%.

Which inhibition does the source give for `Cc1cc(C)cc(NC2=NS(=O)(=O)c3ccccc32)c1` here?
Its inhibition is 7.9%.

How did the inhibition turn out when `CCOC(=O)C1(c2ccccc2)CCCN1C(=O)CN1C(=O)c2ccccc2C1=O` (stereo unspecified) was run?
Its inhibition is -40.9%.

With `Cc1ccc(-n2ccnc(NCCc3ccccc3)c2=O)cc1` as the compound, how does the inhibition read?
Its inhibition is -0.4%.

For `CCCc1oc2cc(O)ccc2c(=O)c1Oc1ccc(F)cc1`, which inhibition is on record?
The inhibition was 3.5%.

Which inhibition does the source give for `O=S(=O)(NCCc1ccccn1)c1cc(Cl)cc(Cl)c1O` here?
Its inhibition is -28.9%.

`CC(C)Nc1nc(-c2ccccc2O)nc2ccccc12` was tested. Which inhibition did it give?
The inhibition was 54.6% (active).

For `CCc1nc(-c2cc(S(=O)(=O)N3CCC(C(=O)Nc4cccc(OC)c4)CC3)c(C)s2)no1`, which inhibition is on record?
The inhibition was -7.1%.

With `Nc1c(C(=O)N2CCc3ccccc3C2)sc(=S)n1-c1ccccc1` as the compound, how does the inhibition read?
The inhibition was 3.7%.

Which inhibition does the source give for `O=C(COc1ccc(-c2nc(-c3ccccc3)no2)cc1)N1CCCC1` here?
The inhibition was -28.2%.

Which inhibition does the source give for `NNC(=O)CCCc1nc2ccccc2s1` here?
Its inhibition is -31.3%.

How did the inhibition turn out when `Nc1nnc2c([nH]c3ccccc32)c1-c1ccccc1` was run?
Its inhibition is -61.1%.

`CC1(C)CC(=O)C2=C(C1)N(Cc1ccco1)C(=O)C2(NC(=O)c1cccs1)C(F)(F)F` (stereo unspecified) was tested. Which inhibition did it give?
The inhibition was -5.4%.

`Clc1cccc(-c2cc(-c3nc(-c4ccccc4)no3)[nH]n2)c1` was tested. Which inhibition did it give?
Its inhibition is -20.2%.

`Cn1c(CNC(=O)OC(C)(C)C)nnc1SCc1c(F)cccc1Cl` was tested. Which inhibition did it give?
The inhibition was -17%.

With `NCC(c1ccccc1)N1CCCC1` (stereo unspecified) as the compound, how does the inhibition read?
Its inhibition is -3.2%.
